# Several values for one entry are separate records, joined by “and”; a condition that tells them apart may be missing. Equal entries are not always repeated. The campaign covered roughly 200,000 compounds. About 720 (0.36%) were called active. Cut-off read from the data, not from the text of the source: active = inhibition above about 30%; inactive = the rest, inconclusive results apart. What follows is part of a selection rich in actives, with near analogues and random picks from the rest.
# Test: inhibitors of arbovirus infection in cells – cell-based, full library, 10K replicate subset, primary screen (AID 1251)
# [1] = arbovirus infection cell-based antiviral screen, at 10 µM, stronger effect = higher value
compound,measurement,setting,value
N#Cc1c(-c2ccc(F)cc2)nc(-c2ccccc2)[nH]c1=O,inhibition,[1],6% (inactive)
COc1ccc(C)cc1NC(=O)C(OC(=O)c1cccc(S(=O)(=O)N(C)c2ccccc2)c1)c1ccccc1 (stereo not drawn),inhibition,[1],2.04% (inactive)
CNC(=S)N1CCN(c2ccccn2)CC1,inhibition,[1],8.2% (inactive)
C=CCn1c(P(C)(=O)O)nc2ccccc21,inhibition,[1],-2% (inactive) and 0.03% (inactive)
Cc1ccc(CN2CCN(Cc3ccc4ncccc4c3)CC2CCO)cc1 (stereo not drawn),inhibition,[1],4.14% (inactive)
CCCCNC(=O)Nc1c(C)cc(SC#N)cc1C,inhibition,[1],-9.26% (inactive)
O=C(Nc1nnc(SCc2c(Cl)cccc2Cl)s1)C1CCCO1 (stereo not drawn),inhibition,[1],-0.49% (inactive)
O=C(Nc1nnc(SCc2ccc(Cl)cc2Cl)s1)C1COc2ccccc2O1 (stereo not drawn),inhibition,[1],30.9% (active)
O=C(Nc1nc(-c2ccncc2)cs1)C1COc2ccccc2O1 (stereo not drawn),inhibition,arbovirus infection cell-based antiviral screen; at 10 µM; stronger effect = higher value,-2.24% (inactive)
same,inhibition,arbovirus infection cell-based antiviral screen; measured here: 10K subset replicate screen; at 10 µM; stronger effect = higher value,4.95%
CC(=O)Nc1ccc(OCCC[n+]2cccc(C(=O)[O-])c2)cc1,inhibition,[1],1.68% (inactive)
CCN(c1ccc(NC(=O)COC(=O)CCc2nc3ccccc3n2-c2ccccc2)cc1)C(C)C,inhibition,[1],-15.1% (inactive)
Cc1c(Cl)cccc1NC(=O)Nc1ccc(C(=O)N2CCCC2)cc1,inhibition,[1],-2.79% (inactive)
NC1=NC(=O)C(Cc2cccc(Cl)c2Cl)S1 (stereo not drawn),inhibition,[1],9.95% (inactive)
O=C1NC(=Nc2ccc(Cl)cc2)SC1Cc1cccc(Cl)c1Cl (stereo not drawn),inhibition,[1],30.2% (active)
O=C1N/C(=N\N=C\c2ccco2)SC1Cc1ccc(F)cc1 (stereo not drawn),inhibition,[1],29.1% (inactive)
Cc1ccc(C)n1NC(=O)c1ccc([N+](=O)[O-])cc1,inhibition,[1],0.14% (inactive)
CCOC(=O)c1c(Cc2ccc(Cl)cc2)c[nH]c1C,inhibition,[1],-0.75% (inactive)
COc1cccc2c(O)cc(=O)n(C)c12,inhibition,[1],-3.62% (inactive)
Cc1ccc(S(=O)(=O)NCc2csc(C)n2)c(C)c1,inhibition,[1],12.2% (inactive)
Cc1nc(CNS(=O)(=O)c2ccc(Oc3ccccc3)cc2)cs1,inhibition,[1],10.3% (inactive)
Cc1nc(CNS(=O)(=O)c2cccnc2)cs1,inhibition,[1],32.7% (active)
N#C/C(=C\c1ccc(N2CCOCC2)o1)C(=O)N1CCOCC1,inhibition,[1],-2.38% (inactive)
N#Cc1c(NC(=O)C2CCCO2)sc2c1CCCCC2 (stereo not drawn),inhibition,[1],6.23% (inactive)
N#Cc1c(NC(=O)C2CC(Cl)=CCC2C(=O)O)sc2c1CCCCC2 (stereo not drawn),inhibition,[1],31.9% (active)
N#Cc1c(NC(=O)CCCl)sc2c1CCCCC2,inhibition,[1],-2.94% (inactive)
CC(=O)Nc1ccc(S(=O)(=O)NCC(=O)OCc2cc(=O)oc3ccc4ccccc4c23)cc1,inhibition,[1],2.02% (inactive)
Cc1cc(C)n2nc(C(=O)N(C)C(c3ccccc3)c3ccccc3)nc2n1,inhibition,[1],24.9% (inactive)
COc1cc(C(=O)NCc2ccc(-n3cccc3)cc2)cc(OC)c1OC,inhibition,[1],2.99% (inactive)
N#Cc1ccccc1Sc1ccccc1C(=O)OCC(=O)NC1CCCCC1,inhibition,[1],5.04% (inactive)
COC(=O)C1=C(NC(=O)C(C)(C)C)CCS1,inhibition,[1],2.37% (inactive)
Cc1ccnc(NS(=O)(=O)c2ccc(NC(=O)c3ccc(S(=O)(=O)N(C)C)cc3)cc2)n1,inhibition,[1],14.3% (inactive)
Cc1c(CCOC(=O)CC23CC4CC(CC(C)(C4)C2)C3)sc[n+]1Cc1ccc([N+](=O)[O-])cc1,inhibition,[1],-19.1% (inactive)
COC(=O)C1=C(C(=O)OC)C(c2cc([N+](=O)[O-])ccc2O)c2sc(=O)[nH]c2S1 (stereo not drawn),inhibition,[1],-2.76% (inactive)
Cc1ccc(NC(=O)c2ccccn2)cc1S(=O)(=O)N1CCOCC1,inhibition,[1],20% (inactive)
Cc1cccc(NC(=O)NC(=S)NC(=O)c2ccccc2)c1,inhibition,[1],10.4% (inactive)
CCC(=O)NCc1cc(-c2nn(C)c(=O)c3ccccc23)ccc1OC,inhibition,[1],-10.6% (inactive)
O=C(COC(=O)c1ccccc1F)Nc1cc(S(=O)(=O)N2CCOCC2)ccc1N1CCCC1,inhibition,[1],3.02% (inactive)

# From PubChem BioAssay AID1251 (SRMLSC, 2008)
